Cruzain inh Det – blocks cruzain activity in presence of Triton detergent | P25779 | purified cruzain, Z-FR-AMC fluorescence, 0.01% Triton | Potency, µM, most hits filed as inhibitors | 200,000 tested, 0.43% active; further: nearly all actives have a fitted effect of over 40% in size
Target sequence (P25779 123-467 limits assumed): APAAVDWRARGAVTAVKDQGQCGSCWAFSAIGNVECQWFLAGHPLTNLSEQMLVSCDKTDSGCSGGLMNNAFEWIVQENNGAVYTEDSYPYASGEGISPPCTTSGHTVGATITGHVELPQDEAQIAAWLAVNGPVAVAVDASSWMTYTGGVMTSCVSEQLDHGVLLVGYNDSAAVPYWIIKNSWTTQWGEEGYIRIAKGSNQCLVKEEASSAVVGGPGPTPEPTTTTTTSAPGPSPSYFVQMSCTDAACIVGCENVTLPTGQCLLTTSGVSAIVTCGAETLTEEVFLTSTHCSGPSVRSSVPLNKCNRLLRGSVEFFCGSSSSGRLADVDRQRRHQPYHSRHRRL
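Read-out: AMC fluorescence (360 nm excitation, 450 nm emission), four reads over 2 min, first-to-third difference used. Conditions: cruzain 1.5 nM, Z-FR-AMC 2 uM, pH 5.5 acetate, 5 mM DTT, 0.01% Triton X-100.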
Cruzain noTriton – blocks cruzain activity in detergent-free assay; P25779; purified cruzain, Z-FR-AMC fluorescence, no detergent; Potency, µM, usual class: inhibitors; 200,000 tested, 2.3% active; AID 1476; further: nearly all actives have a fitted effect of over 40% in size
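Purified cruzain at 1.5 nM, pre-incubated 15 min with compound at room temperature in 100 mM sodium acetate pH 5.5, 5 mM DTT, 0.00005% Triton X-100. Reaction started with 2 uM Z-FR-AMC; AMC fluorescence increase over 60 s gives rate.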
Hits are given with their value; - = inactive; ? = inconclusive. Sampled rows, rich in hits. Any-hit rate of the full collection: about 2.5%. The call rests on the fitted dose curve; in most records, active means well fitted curve in the direction sought with a large enough effect; inconclusive means small, poorly fitted or top-dose-only effect, or another doubt; inactive means no such curve, though single readings can be large; an effect the other way counts as inactive or inconclusive.

SMILES	Cruzain inh Det	Cruzain noTriton
O=S(=O)(c1ccc2[nH]c3c(c2c1)CCCCC3)N1CCN(c2ccccc2)CC1	-	25µM
COc1cccc(C(=O)Nc2cccc(-c3cn4ccsc4n3)c2)c1OC	-	-
C=CCNc1sc(C(=O)c2ccc(Br)s2)c(N)c1C#N	-	16µM
Cc1nn(-c2ccccc2)c2c1cc1c(=O)[nH]c(=O)nc-1n2-c1cccc(Cl)c1	-	-
C(=N\Nc1nc(-c2ccccc2)cs1)/c1cccs1	-	25µM
COc1c(C)cc(Br)cc1C(=O)Nc1ccc(C)cc1[N+](=O)[O-]	-	25.1µM
O=C(NCc1cccc(Cl)c1)c1cc2c(s1)-c1ccccc1SC2	-	25.1µM
CCOC(=O)c1ccccc1NC(=O)c1c(C)oc2ncnc(N3CCOCC3)c12	-	-
CCOc1ccc(C2c3[nH]c4ccccc4c3CCN2C(=O)CSCc2ccc(F)cc2)cc1 (centres undefined)	-	10µM
Cc1nc(NC(=O)c2ccccc2)sc1Cc1ccc2c(c1)OCO2	-	?
N#CCCn1c(=O)c(-c2ccccc2)nc2cnc(Oc3cccc(Cl)c3)nc21	-	-
Nn1cnnc1N/N=C\c1ccc(-c2ccccc2[N+](=O)[O-])o1	20µM	-
CCCN(CCC)CCCNC(=O)Cn1ncn2c(cc3sc(CC)cc32)c1=O	-	-
O=C(Cn1c2ccccc2c(=O)c2cc([N+](=O)[O-])ccc21)Nc1ccccc1Cl	-	?
COC(=O)N/N=C/c1cc(Cl)cc(Cl)c1OCc1ccccc1	-	-
Cc1ccc(CN(Cc2ccco2)C(=O)c2oc3c(C)c(C)ccc3c2C)cc1	-	25µM
CCOc1ccc(NC(=O)c2c(Nc3ccccc3C)sc(C(=O)c3ccc(Cl)cc3)c2N)cc1	-	-
CCOc1ccc(-c2nnc(SCC(=O)Nc3cc(C)ccc3OC)o2)cc1	31.6µM	?
COc1ccc(OCc2ccc(-c3nc(C#N)c(N4CCN(C)CC4)o3)o2)cc1	-	-
c1ccc2c([C@@H]3CCN(CCN4CCOCC4)C3)c[nH]c2c1	-	-
COC(=O)C1=C(C)N=c2s/c(=C/c3ccoc3)c(=O)n2C1c1ccccc1 (centres undefined)	-	-
CCOc1cccc(C2c3[nH]c4ccccc4c3CCN2C(=O)CSc2ccccc2)c1 (centres undefined)	-	?
CCN(CC)S(=O)(=O)c1nnc(NC(=O)COc2ccc(C)cc2)s1	-	-
CC1=CC2=NC(=O)/C(=C\c3cc(C)n(-c4ccc(F)cc4)c3C)C(=N)N2O1	-	-
CCOc1ccc(C2=NC(c3cccs3)=Nc3ccc(C(C)C)cc3N2)cc1	-	3.16µM
SMILES	Cruzain inh Det	Cruzain noTriton
COc1ccccc1CNC(=O)c1cc2c(s1)-c1ccccc1OC2	-	-
Cc1ccc2nc(-c3ccccc3)nc(SC(C)C(=O)NCc3cccs3)c2c1 (centres undefined)	-	-
COc1ccc(-c2cc(=O)oc3cc(OCC(=O)c4cccc([N+](=O)[O-])c4)ccc23)cc1	-	25µM
CN(C)c1ccc(CNC(=O)CCC(=O)N2Cc3ccccc3Oc3ncccc32)cc1	-	-
CCOc1ccc2ncc3c(-c4ccccc4)nn(CC(=O)Nc4cccc(F)c4)c3c2c1	-	-
CCOc1ccc(CNC(=O)c2ccc3c(c2)nc2n3CCC(C)C2)cc1OC (centres undefined)	-	-
COc1ccc(C(=O)C(OC(=O)CNC(=O)c2ccco2)c2ccccc2)cc1 (centres undefined)	4µM	3.2µM
Cc1nn(-c2ccccc2)c2sc(C(=O)Nc3cccc(Cl)c3)cc12	-	?
CCOc1ccccc1-c1nc(-c2ccc(NC(=O)Cc3ccccc3OC)cc2)no1	-	25µM
CC(=O)c1cc(-c2ccccc2)n(CCC(=O)NCc2ccc(C)cc2)c1C	-	-
CCCCCCCCCCCCOCC1CO1 (centres undefined)	-	-
Cc1ccc(-c2cc(C(=O)N3CCCc4ccccc43)c3ccccc3n2)cc1	-	31.6µM
CC(C)CC(=O)Nc1nnc(SCc2cc(=O)n3ccccc3n2)s1	-	-
O=C(NC(=S)Nc1ccccc1N1CCOCC1)c1ccc(-c2cccc(Cl)c2)o1	-	?
Fc1ccc(-n2ncc3c(Nc4cccc(Cl)c4)ncnc32)cc1	-	-
Cc1ccc(CN2C(=O)C3(c4ccccc42)N(c2cccc(F)c2)C(=O)CS3(=O)=O)cc1 (centres undefined)	-	1.6µM
CC(C)c1ccccc1NC(=O)COC(=O)Cc1ccsc1	-	-
COc1ccccc1-c1cc(C(=O)Nc2cc(Cl)ccc2O)no1	-	-
COc1cc(OC)c(OC)cc1/C=N/NC(=O)C[n+]1ccccc1	-	-
COc1ccc(CNC(=O)C(=O)Nc2ccc(OC)cc2OC)cc1	-	-
Cc1nn(-c2ccccc2)c2sc(C(=O)Nc3ccc(Br)cc3)cc12	-	-
